According to PubChem BioAssay (NCATS):
Results filed as inconclusive are left out. The source made the active and inactive calls. Unless noted, the call rests on the fitted dose curve.

Columns and labels:
[1] = qHTS for Inhibitors of the Functional Ribonucleoprotein Complex (vRNP) of Lassa (LASV) Arenavirus: LASV Primary Screen - GLuc reporter signal (AID 1347082; calls by dose curve; tested in HEK293 reporter line; further: nearly all actives have a fitted effect of over 60% in size)
[2] = qHTS for Inhibitors of the Functional Ribonucleoprotein Complex (vRNP) of Lassa (LASV) Arenavirus: Viability assay - alamar blue signal for LASV Primary Screen (AID 1347083; calls by dose curve; tested in HEK293 reporter line; further: nearly all actives have a fitted effect of over 80% in size)
[3] = qHTS for Inhibitors of the Functional Ribonucleoprotein Complex (vRNP) of Lymphocytic Choriomeningitis Arenaviruses (LCMV): Viability assay - alamar blue signal for LCMV Primary Screen (AID 1347085; calls by dose curve; tested in HEK293 reporter line; further: nearly all actives have a fitted effect of over 80% in size)
[4] = target: Nucleoprotein (Lymphocytic choriomeningitis virus (strain Armstrong)) (UniProt P09992); experiment: qHTS for Inhibitors of the Functional Ribonucleoprotein Complex (vRNP) of Lymphocytic Choriomeningitis Arenaviruses (LCMV): LCMV Primary Screen - GLuc reporter signal (AID 1347086); further: nearly all actives have a fitted effect of over 70% in size
Nucleoprotein (Lymphocytic choriomeningitis virus (strain Armstrong)), sequence (P09992 whole entry, looked up): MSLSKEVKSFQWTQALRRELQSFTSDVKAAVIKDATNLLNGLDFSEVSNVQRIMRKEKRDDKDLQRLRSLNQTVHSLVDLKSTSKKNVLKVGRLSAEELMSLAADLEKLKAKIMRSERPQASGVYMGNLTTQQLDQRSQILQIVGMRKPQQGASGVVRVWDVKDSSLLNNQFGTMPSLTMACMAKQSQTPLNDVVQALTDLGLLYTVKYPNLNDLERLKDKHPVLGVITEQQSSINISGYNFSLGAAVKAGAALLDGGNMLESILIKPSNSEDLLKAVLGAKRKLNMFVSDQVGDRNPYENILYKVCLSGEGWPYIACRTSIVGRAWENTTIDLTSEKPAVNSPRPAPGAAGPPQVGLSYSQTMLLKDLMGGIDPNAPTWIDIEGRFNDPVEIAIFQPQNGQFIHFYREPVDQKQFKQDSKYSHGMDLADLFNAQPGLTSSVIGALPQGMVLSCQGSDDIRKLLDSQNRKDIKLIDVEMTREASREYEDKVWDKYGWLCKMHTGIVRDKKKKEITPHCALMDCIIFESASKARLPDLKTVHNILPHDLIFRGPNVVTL

Measured: Potency
Further: series mostly up to about 57 µM.

COc1c2c(nc3occc13)C(CCC(C)(C)O)(OC)C(O)CC2 (stereo not given)
inactive: all assays above

Cn1c(N2CCCCS2(=O)=O)nc(C(=O)NCc2ccc(F)cc2)c(O)c1=O
inactive: all assays above

CC12C=CC(=O)C=C1CCC1C2C(=O)CC2(C)C(=O)CCC12 (stereo not given)
inactive: all assays above

CC(C)(O)C1CC[C@@](C)([C@@H]2CC[C@]3(C)[C@H]2[C@H](O)CC2[C@@]4(C)CCC(O)C(C)(C)C4C(OC4OC(CO)C(O)C(O)C4O[C@@H]4OCC(O)C(O)C4O)C[C@]23C)O1 (stereo not given in full)
inactive: all assays above

O=C(O)CCc1ccccc1
inactive: all assays above

CC(C)=CCCC1(C)C=Cc2c(c(C)cc3c2[nH]c2cc(O)ccc23)O1 (stereo not given)
inactive: all assays above

CC/C=C\CCCCCO
inactive: all assays above

CC1(C)CCc2c([nH]c3ccccc3c2=O)O1
inactive: all assays above

Cn1c2ccccc2c(=O)c2c(O)cccc21
inactive: all assays above

CCCCC/C=C\C=C\C(=O)OCC
inactive: all assays above

CC(=O)O[C@H](COc1c2ccoc2cc2oc(=O)ccc12)C(C)(C)O
inactive: all assays above

C[N+](C)(C)CCOP(=O)(O)OP(=O)([O-])OC[C@H]1O[C@@H](n2ccc(N)nc2=O)[C@H](O)[C@@H]1O
inactive: all assays above

CC(C)=CCC[C@](C)(O[C@@H]1O[C@H](CO)[C@@H](O)[C@H](O)[C@H]1O)[C@H]1CC[C@]2(C)[C@@H]1[C@H](O)C[C@@H]1[C@@]3(C)CC[C@H](O[C@@H]4O[C@H](CO)[C@@H](O)[C@H](O)[C@H]4O[C@@H]4O[C@H](CO)[C@@H](O)[C@H](O)[C@H]4O)C(C)(C)[C@@H]3[C@@H](O)C[C@]12C
inactive: all assays above

CCC(=O)OCCC(C)CCC=C(C)C (stereo not given)
inactive: all assays above

Cn1c2c(c(=O)c3ccccc31)CCC(C)(C)O2
inactive: all assays above

Cc1cc2c(c(CO)c1CCO)C(=O)[C@@H](C)[C@@H]2O
inactive: all assays above

CCCCN
inactive: all assays above

CCCCCCCC(=O)C(C)C(=O)N(C)[C@H](Cc1ccc(OC)cc1)C(=O)N(C)[C@H](C(N)=O)C(C)C (stereo not given in full)
inactive: all assays above

C/C=C(/C)C(=O)O[C@H]1[C@@H](O)c2c(ccc3ccc(=O)oc23)OC1(C)C
inactive: all assays above

CCOc1c2ccoc2nc2c(OC)c(OC)ccc12
inactive: all assays above

CC1OCCC1=O (stereo not given)
inactive: all assays above

CC1=CC(=O)CCC1
inactive: all assays above

COc1cc2oc(=O)ccc2cc1[C@H](O)[C@@H](O)C(C)(C)O
inactive: all assays above

OCCc1c[nH]c2ccccc12
inactive: all assays above

CC1C(=O)OC2C1CCC1(C)CCC(=O)C(C)C21 (stereo not given)
inactive: all assays above

COc1cc2c(c(OC)c1OC)-c1c(cc3c(c1OC)OCO3)CC(C)C(C)(O)C2OC(=O)c1ccccc1 (stereo not given)
inactive: all assays above

CC1=CC=C(C(C)C)CC1
inactive: all assays above

C=CC(C)(CCC=C(C)C)OC(=O)CC(C)C (stereo not given)
inactive: all assays above

CC(C)NC(=O)NCCCCCCS(C)=O (stereo not given)
inactive: all assays above

COC(=O)c1ccc2c(c1O)C(=O)c1ccccc1C2=O
inactive: all assays above

C/C(=C\C(=O)O)CC(=O)O
inactive: all assays above

COc1ccc(C2CC(=O)c3c(O)cc(O)cc3O2)c(CC=C(C)C)c1OC (stereo not given)
inactive: all assays above

CC(=O)NC(Cc1cnc[nH]1)C(=O)O (stereo not given)
inactive: all assays above

COc1ccc(-c2coc3cc(OC(C)=O)c(OC)cc3c2=O)cc1
inactive: all assays above

C=CC(C)(CCC=C(C)C)OC(=O)C(C)C (stereo not given)
inactive: all assays above

COc1ccc(CC(=O)c2ccc(OC3OC(CO)C(O)C(O)C3O)cc2O)cc1 (stereo not given)
inactive: all assays above

Nc1[nH]c(=O)nc2c1ncn2C1OC(CO)C(O)C1O (stereo not given)
inactive: all assays above

C=C1CCC2[C@](C)(CO)C(O)CC[C@]2(C)C1CC=C1C(=O)OCC1O (stereo not given in full)
inactive: all assays above

O=C1O[C@@H](c2ccc(O)cc2)Cc2cccc(O)c21
inactive: all assays above

OC[C@H]1O[C@@H](O[C@H]2[C@@H](O)[C@@](O)(CO)O[C@@H]2CO)[C@H](O)[C@@H](O)[C@@H]1O
inactive: all assays above

CC1=CC2OC3CC4OC(=O)C=CC=CC(C(C)O)OCC(O)C5(C)OC5C(=O)OCC2(CC1O)C4(C)C31CO1 (stereo not given)
inactive: all assays above

O=C1C=CC[C@H](/C=C/C[C@@H](O)C[C@H](O)CCc2ccccc2)O1
inactive: all assays above

Cc1ccnc(N)c1
inactive: all assays above

C[N+](C)(C)C[C@H](O)CC(=O)[O-]
inactive: all assays above

CCCCOC(=O)C(=O)OCCCC
inactive: all assays above

COc1cc(/C=C2/C(=O)Nc3ccccc32)cc(OC)c1O
inactive: all assays above

COc1cc2c(cc1O)[C@@H]1Cc3cc(O)c(OC)cc3[C@H](C2)N1C
inactive: all assays above

C/C=C(\C)C(=O)O[C@H](c1cc2ccc(=O)oc2cc1OC)[C@@H](O)C(C)(C)O
inactive: all assays above

CC1=C(O)C(=O)CO1
inactive: all assays above

C[C@]12C[C@H](O)CC(CO)(CO)C1[C@H](O)C[C@@]13CC4[C@@H](CC12)[C@@]4(C)C3 (stereo not given in full)
inactive: all assays above

CC(C)CCCC(=O)O
inactive: all assays above

CC1(C)Oc2cc3oc(=O)ccc3cc2C[C@@H]1O
inactive: all assays above

COc1c2c(cc3oc(CO[C@@H]4O[C@H](CO)[C@@H](O)[C@H](O)[C@H]4O)cc(=O)c13)O[C@H](C(C)(C)O)C2
inactive: all assays above

CC1CCC2C(C)C3C(CC4[C@@H]5CC=C6C[C@@H](O)CC[C@]6(C)C5CC[C@]34C)N2C1 (stereo not given in full)
inactive: all assays above

CC12CCC(=O)C=C1CCC1C2C(O)CC2(C)C(O)CCC12 (stereo not given)
inactive: all assays above

COc1cc(/C=C/c2ccc(O)cc2)cc(OC)c1
inactive: all assays above

O=C/C=C/c1ccc(O)cc1
inactive: all assays above

COc1cc(CCc2ccccc2)c(C(=O)O)c(O)c1CC=C(C)C
inactive: all assays above

C=C1C(=O)OC2C=C(C)CCC=C(C)CCC12 (stereo not given)
inactive: all assays above

COc1ccc(C=CC(=O)c2ccc(OC)c(OC)c2O)cc1OC
inactive: all assays above
